The target of assay [1] is Dual specificity protein kinase CLK3 (Homo sapiens) (UniProt P49761). The settings on record: at 1 µM.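 Further: each value is the mean inhibition of CLK3.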
For assay [2], the target named is Dual specificity tyrosine-phosphorylation-regulated kinase 1A (Homo sapiens) (UniProt Q13627). The settings on record: at 0.1 µM.
The target is the same in assay [3]. The settings on record: at 1 µM.
The target in assay [4] is Dual specificity tyrosine-phosphorylation-regulated kinase 1B (Homo sapiens) (UniProt Q9Y463). The settings on record: at 0.1 µM.
Sequence of Dual specificity tyrosine-phosphorylation-regulated kinase 1B (Homo sapiens) (Q9Y463 whole entry, looked up): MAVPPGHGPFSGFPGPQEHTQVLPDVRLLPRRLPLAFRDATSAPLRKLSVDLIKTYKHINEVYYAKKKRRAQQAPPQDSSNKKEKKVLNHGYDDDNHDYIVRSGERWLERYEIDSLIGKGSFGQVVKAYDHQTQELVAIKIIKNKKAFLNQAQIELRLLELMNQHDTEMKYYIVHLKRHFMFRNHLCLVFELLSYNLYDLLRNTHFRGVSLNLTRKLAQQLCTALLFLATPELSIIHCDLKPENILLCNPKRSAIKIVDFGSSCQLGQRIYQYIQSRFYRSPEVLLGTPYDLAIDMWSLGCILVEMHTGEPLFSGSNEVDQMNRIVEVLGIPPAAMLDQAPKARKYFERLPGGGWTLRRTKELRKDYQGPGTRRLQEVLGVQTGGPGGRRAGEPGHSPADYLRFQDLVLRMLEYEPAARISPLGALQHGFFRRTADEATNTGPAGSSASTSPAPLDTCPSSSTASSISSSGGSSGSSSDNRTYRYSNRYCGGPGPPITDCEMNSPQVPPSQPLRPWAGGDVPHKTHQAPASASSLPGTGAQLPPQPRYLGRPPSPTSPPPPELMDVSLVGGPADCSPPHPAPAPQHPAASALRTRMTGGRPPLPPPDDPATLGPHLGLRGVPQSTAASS
The target is the same in assay [5]. The settings on record: at 1 µM.
Assay [6] addresses T1, Dual specificity tyrosine-phosphorylation-regulated kinase 2 (Homo sapiens) (UniProt Q92630).
T1 sequence (whole entry): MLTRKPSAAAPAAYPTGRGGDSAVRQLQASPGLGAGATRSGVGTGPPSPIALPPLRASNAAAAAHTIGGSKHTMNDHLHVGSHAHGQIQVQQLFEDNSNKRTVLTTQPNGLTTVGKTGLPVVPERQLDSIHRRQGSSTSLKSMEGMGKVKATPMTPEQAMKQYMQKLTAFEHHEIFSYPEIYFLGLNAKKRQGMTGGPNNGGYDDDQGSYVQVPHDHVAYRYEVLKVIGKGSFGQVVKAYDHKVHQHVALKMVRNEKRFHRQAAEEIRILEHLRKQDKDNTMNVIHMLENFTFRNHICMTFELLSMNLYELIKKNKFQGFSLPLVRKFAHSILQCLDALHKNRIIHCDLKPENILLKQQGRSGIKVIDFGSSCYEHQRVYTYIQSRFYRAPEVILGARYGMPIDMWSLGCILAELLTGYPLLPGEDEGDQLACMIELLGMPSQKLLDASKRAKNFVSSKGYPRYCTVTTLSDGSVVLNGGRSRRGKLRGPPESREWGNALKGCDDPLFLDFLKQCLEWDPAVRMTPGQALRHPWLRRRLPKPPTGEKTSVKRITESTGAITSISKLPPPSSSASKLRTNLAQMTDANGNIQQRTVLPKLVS
The settings on record: at 0.1 µM.

The target in assay [7] is T1, Dual specificity tyrosine-phosphorylation-regulated kinase 2 (Homo sapiens). The settings on record: at 1 µM.
The target in assay [8] is Glycogen synthase kinase-3 alpha (Homo sapiens) (UniProt P49840). The settings on record: at 0.1 µM.
Sequence of Glycogen synthase kinase-3 alpha (Homo sapiens) (P49840 2-483 limits assumed): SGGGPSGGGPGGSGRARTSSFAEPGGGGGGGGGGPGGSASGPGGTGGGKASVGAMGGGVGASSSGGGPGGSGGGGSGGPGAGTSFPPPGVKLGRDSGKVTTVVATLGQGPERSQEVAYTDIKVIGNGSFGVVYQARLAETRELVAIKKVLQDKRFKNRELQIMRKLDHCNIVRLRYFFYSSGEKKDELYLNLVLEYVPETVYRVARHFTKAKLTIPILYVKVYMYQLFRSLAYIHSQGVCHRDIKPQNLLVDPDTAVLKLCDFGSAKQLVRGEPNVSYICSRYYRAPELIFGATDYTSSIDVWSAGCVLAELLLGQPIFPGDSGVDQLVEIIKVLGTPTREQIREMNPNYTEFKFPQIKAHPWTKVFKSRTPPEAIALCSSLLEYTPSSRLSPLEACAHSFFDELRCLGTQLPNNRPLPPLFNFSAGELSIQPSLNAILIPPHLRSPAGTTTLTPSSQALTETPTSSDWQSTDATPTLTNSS
Assay [9] shares this target. The settings on record: at 1 µM.
Assay [10] concerns the target Glycogen synthase kinase-3 beta (Homo sapiens) (UniProt P49841). The settings on record: at 0.1 µM.
Assay [11] has the same target. The settings on record: at 1 µM.
The target of assay [12] is Homeodomain-interacting protein kinase 1 (Homo sapiens) (UniProt Q86Z02). The settings on record: at 0.1 µM.
Sequence of Homeodomain-interacting protein kinase 1 (Homo sapiens) (Q86Z02 whole entry, looked up): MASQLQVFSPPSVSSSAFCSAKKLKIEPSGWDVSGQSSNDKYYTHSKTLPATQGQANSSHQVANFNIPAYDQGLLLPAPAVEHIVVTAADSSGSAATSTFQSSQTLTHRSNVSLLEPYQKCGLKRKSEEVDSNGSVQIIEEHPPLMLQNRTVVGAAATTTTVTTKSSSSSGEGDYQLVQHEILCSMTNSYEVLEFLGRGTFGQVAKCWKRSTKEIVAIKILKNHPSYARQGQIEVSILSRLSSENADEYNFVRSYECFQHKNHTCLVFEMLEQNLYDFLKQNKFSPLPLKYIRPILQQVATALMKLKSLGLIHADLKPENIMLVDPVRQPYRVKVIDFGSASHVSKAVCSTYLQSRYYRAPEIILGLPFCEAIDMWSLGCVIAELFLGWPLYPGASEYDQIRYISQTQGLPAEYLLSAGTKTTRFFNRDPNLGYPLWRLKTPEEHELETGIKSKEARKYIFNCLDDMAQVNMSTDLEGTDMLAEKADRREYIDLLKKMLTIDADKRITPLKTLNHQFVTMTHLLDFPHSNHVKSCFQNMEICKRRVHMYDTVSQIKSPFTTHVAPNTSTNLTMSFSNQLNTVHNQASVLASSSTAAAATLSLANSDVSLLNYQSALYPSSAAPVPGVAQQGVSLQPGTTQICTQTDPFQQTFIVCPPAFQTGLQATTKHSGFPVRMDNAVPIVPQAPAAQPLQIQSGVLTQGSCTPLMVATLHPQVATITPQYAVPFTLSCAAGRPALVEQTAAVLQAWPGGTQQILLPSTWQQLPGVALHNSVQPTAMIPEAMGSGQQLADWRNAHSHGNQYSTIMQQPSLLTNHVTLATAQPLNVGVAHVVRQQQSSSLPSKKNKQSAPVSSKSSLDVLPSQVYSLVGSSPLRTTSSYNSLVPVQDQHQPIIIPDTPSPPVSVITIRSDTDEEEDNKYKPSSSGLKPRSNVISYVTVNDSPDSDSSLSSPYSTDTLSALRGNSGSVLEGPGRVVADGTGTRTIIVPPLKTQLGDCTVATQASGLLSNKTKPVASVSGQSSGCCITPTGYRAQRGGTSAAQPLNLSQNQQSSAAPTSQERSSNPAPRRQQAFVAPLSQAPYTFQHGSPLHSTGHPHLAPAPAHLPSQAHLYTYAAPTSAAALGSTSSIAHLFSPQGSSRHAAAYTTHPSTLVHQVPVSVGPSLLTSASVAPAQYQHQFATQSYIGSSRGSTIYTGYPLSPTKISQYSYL
For assay [13] the target is unchanged. The settings on record: at 1 µM.
Assay [14] concerns the target T2, Homeodomain-interacting protein kinase 4 (Homo sapiens) (UniProt Q8NE63).
T2 sequence (whole entry): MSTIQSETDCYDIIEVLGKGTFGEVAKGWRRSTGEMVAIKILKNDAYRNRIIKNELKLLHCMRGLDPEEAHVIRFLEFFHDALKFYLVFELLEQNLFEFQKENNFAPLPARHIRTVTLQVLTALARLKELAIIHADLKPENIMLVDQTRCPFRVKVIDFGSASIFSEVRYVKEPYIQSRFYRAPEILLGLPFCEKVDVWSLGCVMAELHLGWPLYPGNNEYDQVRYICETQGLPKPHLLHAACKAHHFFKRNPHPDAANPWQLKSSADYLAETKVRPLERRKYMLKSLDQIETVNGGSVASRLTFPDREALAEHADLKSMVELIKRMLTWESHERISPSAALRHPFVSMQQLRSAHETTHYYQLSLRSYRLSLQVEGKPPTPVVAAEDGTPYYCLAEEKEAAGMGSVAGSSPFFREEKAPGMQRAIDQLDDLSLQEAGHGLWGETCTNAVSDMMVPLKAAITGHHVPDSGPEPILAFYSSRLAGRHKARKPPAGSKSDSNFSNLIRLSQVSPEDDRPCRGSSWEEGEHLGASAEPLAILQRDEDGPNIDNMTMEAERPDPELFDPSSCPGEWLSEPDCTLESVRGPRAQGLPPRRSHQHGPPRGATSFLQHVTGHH
The settings on record: at 0.1 µM.

For assay [15], the target named is T2, Homeodomain-interacting protein kinase 4 (Homo sapiens). The settings on record: at 1 µM.
Assay [16] concerns the target Mitogen-activated protein kinase 9 (Homo sapiens) (UniProt P45984). The settings on record: at 0.1 µM.
For assay [17] the target is unchanged. The settings on record: at 1 µM.
In assay [18] the target is Mitogen-activated protein kinase 1 (Homo sapiens) (UniProt P28482). The settings on record: at 0.1 µM.
Sequence of Mitogen-activated protein kinase 1 (Homo sapiens) (P28482 whole entry): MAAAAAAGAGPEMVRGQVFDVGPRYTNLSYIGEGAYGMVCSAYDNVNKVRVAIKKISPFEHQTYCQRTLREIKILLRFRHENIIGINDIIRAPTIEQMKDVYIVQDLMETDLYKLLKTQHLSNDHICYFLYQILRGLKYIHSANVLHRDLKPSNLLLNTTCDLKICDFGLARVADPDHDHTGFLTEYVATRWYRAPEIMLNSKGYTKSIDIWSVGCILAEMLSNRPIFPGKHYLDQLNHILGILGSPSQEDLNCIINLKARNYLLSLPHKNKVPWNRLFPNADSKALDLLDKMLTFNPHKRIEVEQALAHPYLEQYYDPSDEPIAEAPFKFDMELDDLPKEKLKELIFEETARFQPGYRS
The target is the same in assay [19]. The settings on record: at 1 µM.
Assay [20] concerns the target Mitogen-activated protein kinase 3 (Homo sapiens) (UniProt P27361). The settings on record: at 0.1 µM.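 Further: each value is a mean inhibition figure.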

The structures appear in SMILES notation.

Sequence of Mitogen-activated protein kinase 3 (Homo sapiens) (P27361 whole entry): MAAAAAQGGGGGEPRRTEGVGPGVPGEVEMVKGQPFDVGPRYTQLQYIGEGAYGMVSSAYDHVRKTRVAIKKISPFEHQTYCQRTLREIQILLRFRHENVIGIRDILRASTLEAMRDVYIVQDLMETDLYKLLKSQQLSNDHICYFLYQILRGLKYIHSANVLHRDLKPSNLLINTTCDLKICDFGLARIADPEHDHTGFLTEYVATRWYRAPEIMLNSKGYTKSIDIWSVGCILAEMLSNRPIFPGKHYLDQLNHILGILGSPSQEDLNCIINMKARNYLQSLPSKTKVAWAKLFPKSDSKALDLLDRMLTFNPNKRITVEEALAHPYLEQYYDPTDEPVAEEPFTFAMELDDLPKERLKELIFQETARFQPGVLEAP
Sequence of Glycogen synthase kinase-3 beta (Homo sapiens) (P49841 whole entry, looked up): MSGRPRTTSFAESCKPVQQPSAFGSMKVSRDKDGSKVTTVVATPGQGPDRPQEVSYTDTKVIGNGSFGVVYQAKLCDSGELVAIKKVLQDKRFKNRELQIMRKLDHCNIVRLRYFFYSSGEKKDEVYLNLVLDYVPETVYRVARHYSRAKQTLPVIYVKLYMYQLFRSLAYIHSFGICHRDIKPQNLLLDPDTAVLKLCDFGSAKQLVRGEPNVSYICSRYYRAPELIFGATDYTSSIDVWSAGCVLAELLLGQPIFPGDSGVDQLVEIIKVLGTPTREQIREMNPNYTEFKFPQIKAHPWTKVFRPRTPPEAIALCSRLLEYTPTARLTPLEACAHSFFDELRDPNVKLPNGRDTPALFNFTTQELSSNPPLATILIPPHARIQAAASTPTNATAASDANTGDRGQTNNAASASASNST
Sequence of Mitogen-activated protein kinase 9 (Homo sapiens) (P45984 whole entry, looked up): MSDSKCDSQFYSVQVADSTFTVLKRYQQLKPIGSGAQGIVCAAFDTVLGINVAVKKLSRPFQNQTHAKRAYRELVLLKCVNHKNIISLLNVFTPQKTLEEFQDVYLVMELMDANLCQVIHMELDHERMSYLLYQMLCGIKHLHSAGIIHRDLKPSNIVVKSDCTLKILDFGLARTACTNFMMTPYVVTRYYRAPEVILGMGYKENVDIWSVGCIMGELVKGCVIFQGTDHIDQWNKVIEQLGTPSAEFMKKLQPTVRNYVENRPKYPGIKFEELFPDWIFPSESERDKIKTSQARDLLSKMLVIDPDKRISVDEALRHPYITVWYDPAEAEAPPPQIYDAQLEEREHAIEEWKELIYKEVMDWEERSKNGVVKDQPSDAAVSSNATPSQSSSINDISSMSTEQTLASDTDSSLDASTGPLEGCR
Sequence of Dual specificity protein kinase CLK3 (Homo sapiens) (P49761 whole entry, looked up): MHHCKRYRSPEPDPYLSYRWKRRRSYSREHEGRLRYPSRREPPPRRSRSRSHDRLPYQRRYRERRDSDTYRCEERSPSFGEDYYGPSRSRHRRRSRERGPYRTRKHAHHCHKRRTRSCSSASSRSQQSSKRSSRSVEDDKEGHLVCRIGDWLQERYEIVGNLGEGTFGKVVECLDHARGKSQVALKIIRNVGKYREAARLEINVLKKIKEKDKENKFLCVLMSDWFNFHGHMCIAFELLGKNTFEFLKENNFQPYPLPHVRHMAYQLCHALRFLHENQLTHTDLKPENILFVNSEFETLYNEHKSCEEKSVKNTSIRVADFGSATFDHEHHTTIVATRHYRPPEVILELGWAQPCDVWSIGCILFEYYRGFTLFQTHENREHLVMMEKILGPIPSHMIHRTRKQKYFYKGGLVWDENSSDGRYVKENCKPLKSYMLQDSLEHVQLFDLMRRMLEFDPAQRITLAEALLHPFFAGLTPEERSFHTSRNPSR

As for `O=C1Nc2ccccc2/C1=C/Nc1ccc2[nH]c(=O)[nH]c2c1`, the inhibition in assay [1] was 4.44%; in assay [2], 6.01%; in [3] it was 23.3%; in assay [4] it was 2.68%; in assay [5] it was 16.1%; in assay [6] it was 4.31%. In addition, the inhibition in assay [7] came out at 11.1%; in [8], 3.7%; in assay [9] it was 14.4%; in assay [10], 2.99%; in assay [11] it was 12%; in assay [12], 1.38%. Also, the inhibition came out at 6.25% in assay [13]; 2.76% in assay [14]; 5.62% in assay [15]; 4.66% in assay [16]; 12.5% in assay [17]; 5.93% in assay [18]. Moreover, the inhibition in assay [19] came to 5.63%; in assay [20] it was 5.69%.

As to `O=C(Nc1ccc(Oc2ccc3[nH]c(NC(=O)c4ccco4)nc3c2)cc1)Nc1cc(C(F)(F)F)ccc1F`, the inhibition in [1] was -2.83%; in assay [2] it was -3.75%; in [3], -1.33%; in assay [4], -3.67%; in [5], -1.57%; in assay [6], 0.62%. Also, the inhibition was 0.74% in assay [7]; -1.87% in assay [8]; 2.71% in [9]; -2.51% in [10]; 1.83% in assay [11]; -4.45% in assay [12]. Besides, the inhibition in assay [13] is -2.14%; in assay [14] it was 13.6%; in assay [15] it was 66.3%; in [16], 0.08%; in assay [17], 2.67%; in assay [18], 0.81%. Besides, the inhibition came to 0.8% in assay [19] and 1.59% in [20].

`Cc1ccc2c(-c3ccnc(Nc4cccc(C(F)(F)F)c4)n3)c(-c3ccccc3)nn2n1`: the inhibition is 2.3% in assay [1]; 3.65% in assay [2]; 2.62% in assay [3]; 1.3% in assay [4]; 2.46% in assay [5]; 4.31% in assay [6]. The inhibition in assay [7] turned out to be 5.83%; in [8], 22.6%; in assay [9] it was 68.5%; in [10] it was 35.7%; in assay [11] it was 76%; in [12], 0.33%. Moreover, the inhibition in assay [13] was 3.87%; in assay [14], 1.36%; in [15] it was 13.5%; in assay [16] it was 30.1%; in assay [17] it was 82.2%; in [18] it was 6.13%. The inhibition came to 9.3% in assay [19] and 5.72% in assay [20].

Turning to `N#Cc1cccc(Nc2nccc(-c3cnn4ncccc34)n2)c1`, the inhibition in [1] amounted to 78.4%; in [2], 81.7%; in assay [3], 86.4%; in assay [4] it was 81.3%; in [5], 86.5%; in assay [6], 20.3%. Besides, the inhibition was found to be 71.5% in [7]; 85.3% in [8]; 89.5% in assay [9]; 84.1% in assay [10]; 88.1% in assay [11]; 82.9% in assay [12]. Also, the inhibition in [13] stood at 89.3%; in [14], 79.9%; in assay [15] it was 88.1%; in assay [16], 10.4%; in assay [17], 44.3%; in [18], 15.6%. The results for the inhibition in assay [19] and in assay [20] were 59.4% and 8.27%, respectively.

Turning to `NS(=O)(=O)c1ccc(N/N=C2\C(=O)Nc3ccc(Cl)cc32)cc1`, the inhibition came out at 1.92% in assay [1]; 1.08% in [2]; 6.73% in assay [3]; 0.19% in assay [4]; 3.96% in assay [5]; 2.3% in assay [6]. The inhibition in assay [7] was found to be 3.44%; in assay [8], 17.3%; in assay [9], 61.2%; in [10] it was 13.5%; in assay [11], 54.1%; in assay [12] it was 2.46%. Moreover, the inhibition in assay [13] is 10.2%; in assay [14], 2.99%; in assay [15] it was 7.64%; in [16], 3.27%; in assay [17] it was 4.35%; in [18], 6.29%. For the same molecule, the inhibition in [19] worked out at 4.79%; in [20], 4.87%.

As to `COc1cc2ncn(-c3cc(OCc4ccccc4S(C)(=O)=O)c(C#N)s3)c2cc1OC`, the inhibition in assay [1] is 3.74%; in [2] it was 6.14%; in assay [3] it was 19.3%; in assay [4], 2.5%; in assay [5] it was 13.9%; in assay [6], 2.4%. Also, the inhibition in [7] was 4.87%; in assay [8], 4.96%; in assay [9], 11.3%; in assay [10] it was 4.26%; in assay [11], 8.83%; in assay [12] it was 2.2%. In addition, the inhibition in assay [13] stood at 28%; in [14], 52.5%; in assay [15], 79%; in assay [16], 2.5%; in assay [17], 6.08%; in assay [18], 1.98%. Moreover, the inhibition in [19] turned out to be 5.43%; in assay [20] it was 3.11%.

In the case of `Oc1cccc(-c2nc(-c3ccccc3)[nH]c2-c2ccncc2)c1`, the inhibition in assay [1] was 2.52%; in assay [2], 2.29%; in assay [3], 8.77%; in assay [4], 1.25%; in assay [5], 7.99%; in assay [6], 2.63%. Besides, the inhibition worked out at 5.4% in assay [7]; 5.29% in [8]; 14.8% in [9]; 5.61% in assay [10]; 18.9% in assay [11]; 1.65% in [12]. The inhibition is 4.29% in [13]; 10.7% in assay [14]; 44.9% in assay [15]; 2.02% in assay [16]; 10.7% in [17]; 5.56% in [18]. Also, the inhibition worked out at 5.82% in assay [19] and 3.48% in [20].

The record behind these values is ChEMBL document CHEMBL1961873, “Compounds: GSK PKIS; Assays: Nanosyn kinase panel” (2012).
